Unmarked numbers belong to inactive results. Inconclusive results are not listed. Where a call stands in place of a potency, no number is given. Active and inactive are the calls of the source. Unless noted, calls come from the whole dose curve; as a rule, active = well fitted curve in the direction sought with a large enough effect in the repeat runs; inconclusive = weak or mixed curves; inactive = no such curve, though single readings can be large; an effect the other way counts as inactive or inconclusive.
What was measured:
[1] = molecular target: Thyrotropin receptor (Homo sapiens) (UniProt P16473); assay: qHTS assay to identify small molecule antagonists of the thyroid stimulating hormone receptor (TSHR) signaling pathway (AID 1259385; calls by dose curve; note: nearly all actives have a fitted effect of over 20% in size); details: TSHR-HEK293 cAMP HTRF, TSH-stimulated antagonist mode; series mostly up to 92.4 µM
Procedure, shortened: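 TSHR-HEK293 cells were plated and held 18 h at 37C/5% CO2, then given compound plus Ro20-1724 and stimulated with TSH at 1.5 ng/mL final. After 30 min at room temperature, cAMP was detected with cAMP-d2/anti-cAMP-cryptate (1 h) by fluorescence.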

[2] = qHTS assay to identify small molecule agonists of the estrogen receptor alpha (ER-alpha) signaling pathway in the presence of an antagonist - cell viability counter screen (AID 1259386); details: VM7Luc4E2 viability, CellTiter-Fluor fluorescence, 22 h; series mostly up to 92.4 µM;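 note: cells exposed to compounds for 22 h at 37 °C before the viability read; nearly all actives have a fitted effect of over 30% in size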; note: potency is the fitted concentration of half-maximal effect
Procedure, shortened: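 Using estrogen-depleted VM7Luc4E2 cells, the 15-concentration compound series was applied together with 10.0nM ICI-182,780 and incubated 22hr at 37C/5% CO2. Cell viability was then scored by CellTiter-Fluor.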

[3] = molecular target: Progesterone receptor (Homo sapiens) (UniProt P06401); assay: qHTS assay to identify small molecule agonists of the progesterone receptor (PR) signaling pathway (AID 1346784; calls by dose curve; note: nearly all actives have a fitted effect of over 30% in size; note: potency is the fitted concentration of half-maximal effect); details: PR-UAS-bla HEK293T, beta-lactamase FRET ratio, 16 h; series mostly up to 92.4 µM
Procedure, shortened: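 Seed PR-UAS-bla HEK 293T cells (2% charcoal-stripped FBS), incubate 6 hr at 37C; add compounds in DMSO, 16 hr at 37C; add LiveBLAzer B/G substrate, 2 hr RT; read fluorescence intensity.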

[4] = molecular target: Progesterone receptor (Homo sapiens) (UniProt P06401); assay: qHTS assay to identify small molecule antagonists of the progesterone receptor (PR) signaling pathway (AID 1346795; active = well fitted inhibition curve with a large enough effect in the signal ratio in the repeat runs, not every such curve was filed as active; the % refers to the signal ratio; note: potency is the fitted concentration of half-maximal effect); details: PR-UAS-bla HEK293T, beta-lactamase FRET ratio, 16 h; series mostly up to 92.4 µM
Procedure, shortened: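 Screening used a GripTite HEK293T line with PR-responsive UAS-beta-lactamase. Cells were challenged with compound in the presence of 1 nM R5020 final for 16 hr at 37C; B/G FRET substrate, 2 hr room temperature, fluorescence.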

[5] = qHTS assay to identify small molecule agonists of the progesterone receptor (PR) signaling pathway - cell viability counter screen (AID 1346799; calls by dose curve; note: nearly all actives have a fitted effect of over 45% in size); details: PR-UAS-bla HEK293T viability, CellTiter-Glo luminescence, 16 h; series mostly up to 92.4 µM
Procedure, shortened: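 Using the same plates as the PR reporter screen, HEK293T PR-UAS-bla cells received compounds for 16 hr at 37C and were then lysed with CellTiter-Glo; luminescence was read 30 min later at room temperature.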

[6] = qHTS assay to identify small molecule antagonists of the TGF-beta/Smad signaling pathway - cell viability counter screen (AID 1346824); details: SBE-bla HEK293T viability, CellTiter-Glo luminescence; series mostly up to 76.8 µM; note: nearly all actives have a fitted effect of over 50% in size
Procedure, shortened: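 SBE-bla HEK 293T cells were plated overnight at 37 C, then given compounds in DMSO plus TGF-beta1 (added as 0.25 ng/mL solution) for 5 hr. After the bla read, CellTiter-Glo was added to the same wells and luminescence read after 30 min at room temperature.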

[7] = qHTS assay to identify small molecule agonists of the TGF-beta/Smad signaling pathway - cell viability counter screen (AID 1346829); details: SBE-bla HEK293T viability, CellTiter-Glo luminescence, 5 h; series mostly up to 76.8 µM; note: top concentration of the series differs between compounds; nearly all actives have a fitted effect of over 45% in size
Procedure, shortened: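 Compound-treated SBE-bla HEK 293T cells (5 hr, 37 C) were assessed for viability with CellTiter-Glo in parallel with the reporter read.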

[8] = qHTS assay to identify small molecule agonists of the TGF-beta/Smad signaling pathway (AID 1346859; active = well fitted activation curve with a large enough effect in the signal ratio in the repeat runs, not every such curve was filed as active; the % refers to the signal ratio); details: SBE-bla HEK293T, TGF-beta/Smad beta-lactamase reporter, 5 h; series mostly up to 76.8 µM
Procedure, shortened: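 Beta-lactamase reporter activity downstream of Smad binding elements was measured in stably transfected HEK 293T cells; compounds were incubated for 5 hr, substrate for 2 hr at room temperature.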

[9] = molecular target: Thyrotropin-releasing hormone receptor (Homo sapiens) (UniProt P34981); assay: qHTS assay to identify small molecule antagonists of the thyrotropin-releasing hormone receptor (TRHR) signaling pathway (AID 1346877; active = well fitted inhibition curve with a large enough effect in the repeat runs, not every such curve was filed as active); details: TRHR-HEK293, TRH-induced calcium fluorescence, antagonist mode; series mostly up to 51.3 µM
Procedure, shortened: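 Calcium signal in dye-loaded TRHR/HEK293 cells; compounds added 5 min before TRH (1 nM final); fluorescence monitored 3 min at 1 s steps.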

[10] = molecular target: Thyrotropin-releasing hormone receptor (Homo sapiens) (UniProt P34981); assay: qHTS assay to identify small molecule agonists of the thyrotropin-releasing hormone receptor (TRHR) signaling pathway (AID 1346891; calls by dose curve;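 note: HEK293 cells expressing TRHR with calcium dye readout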); details: TRHR-HEK293 calcium fluorescence, agonist mode; series mostly up to 57.6 µM
Procedure, shortened: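 Overnight-plated (18 h, 37 °C, 5% CO2) TRHR-Hek293 cells; 2 h calcium dye at 37 °C; compound in DMSO; 3-min kinetic fluorescence read.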

[11] = Human pregnane X receptor (PXR) small molecule agonists, qHTS cell viability counter screen (AID 1346977); details: PXR-Luc HepG2 viability, CellTiter-Fluor, 24 h; series mostly up to 92.4 µM; note: nearly all actives have a fitted effect of over 50% in size; note: potency is the fitted concentration of half-maximal effect
Procedure, shortened: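 After a 5hr pre-incubation, PXR-Luc HepG2 cells received compounds plus positive control in DMSO and were kept 24hr at 37C. Cell viability was quantified by fluorescence from CellTiter-Fluor added for the final hour.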

[12] = Caspase-3/7 induction in HepG2 cells by small molecules, qHTS assay (AID 1346978); details: HepG2 caspase-3/7 activation, Caspase-Glo luminescence, 17 h; series mostly up to 92.4 µM; note: nearly all actives have a fitted effect of over 15% in size
Procedure, shortened: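 Wild-type HepG2 cells (2,000/well) were settled 5 h at 37 C, 5% CO2, then exposed to compounds in DMSO for 17 h. Caspase-3/7 activity was read by luminescence 30 min after adding Caspase-Glo 3/7 reagent at room temperature.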

[13] = Caspase-3/7 induction in CHO-K1 cells by small molecules, qHTS cell viability counter screen (AID 1346979); details: CellTiter-Fluor fluorescence, 17 h; series mostly up to 92.4 µM; note: nearly all actives have a fitted effect of over 35% in size; note: potency is the fitted concentration of half-maximal effect
Procedure, shortened: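 Multiplexed with Caspase-Glo 3/7 in CHO-K1 cells, this counter screen added CellTiter-Fluor after 16hr of compound exposure and recorded fluorescence 1hr later.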

[14] = Caspase-3/7 induction in HepG2 cells by small molecules, qHTS cell viability counter screen (AID 1346981); details: CellTiter-Fluor fluorescence, 17 h; series mostly up to 92.4 µM; note: nearly all actives have a fitted effect of over 30% in size; note: potency is the fitted concentration of half-maximal effect
Procedure, shortened: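 After a 5-hr attachment period at 37 C and 5% CO2, wild-type HepG2 cells received compounds in DMSO. Sixteen hours later CellTiter-Fluor was dispensed and the fluorescent signal quantified after a further hour.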

[15] = molecular target: Nuclear receptor subfamily 1 group I member 2 (Homo sapiens) (UniProt O75469); assay: Human pregnane X receptor (PXR) small molecule agonists, qHTS assay (AID 1346982); details: PXR-Luc HepG2, CYP3A4 luciferase reporter, 24 h; series mostly up to 92.4 µM; note: nearly all actives have a fitted effect of over 35% in size; note: potency is the fitted concentration of half-maximal effect
Procedure, shortened: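 Tox21 qHTS; PXR-Luc HepG2; compounds pinned from DMSO; 24 hr, 37 C; ONE-Glo luciferase detection, 30 min room temperature.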

[16] = Caspase-3/7 induction in CHO-K1 cells by small molecules, qHTS assay (AID 1346980); details: CHO-K1 caspase-3/7 induction, Caspase-Glo luminescence, 17 h; series mostly up to 92.4 µM; note: nearly all actives have a fitted effect of over 15% in size
Procedure, shortened: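 Wild-type cells were seeded at 1,500 per well and settled 5 hr at 37 C, 5% CO2, then exposed to DMSO-dissolved compounds for 17 hr. Caspase-Glo 3/7 reagent was added, and luminescence was read after 30min at room temperature.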

[17] = molecular target: Nuclear receptor subfamily 1 group I member 2 (Rattus norvegicus) (UniProt Q9R1A7); assay: Rat pregnane X receptor (rPXR) activation by small molecules, qHTS assay (AID 1346983); details: rPXR luciferase reporter cells, One-Glo luminescence, 24 h; hits give high values; note: nearly all actives have a fitted effect of over 20% in size
Procedure, shortened: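 Cell-based rPXR luciferase reporter assay, 2,000 cells per well, rested 5hr at 37 C before compound addition in DMSO, then 24 hr at 37 C. One-Glo reagent was added and luminescence read after 30 min at room temperature.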

[18] = qHTS assay to identify small molecule antagonists of the progesterone receptor (PR) signaling pathway - cell viability counter screen (AID 1346798); details: PR-UAS-bla HEK293T viability, CellTiter-Glo luminescence, 16 h; series mostly up to 92.4 µM; note: nearly all actives have a fitted effect of over 50% in size
Procedure, shortened: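 Measures cytotoxicity in parallel with the PR antagonist reporter read: HEK293T PR-UAS-bla cells get compound and R5020 for 16 hr, and remaining viable cells are quantified by CellTiter-Glo luminescence.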

[19] = molecular target: Nuclear receptor subfamily 1 group I member 2 (Homo sapiens) (UniProt O75469); assay: CYP3A4 induction through human pregnane X receptor (PXR) by small molecules, qHTS assay (AID 1346984); details: DPX-2 HepG2 PXR, CYP3A4-luciferin luminescence, 24 h; series mostly up to 46.1 µM; note: nearly all actives have a fitted effect of over 40% in size
Procedure, shortened: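 Cells (DPX-2; HepG2 with PXR element plus CYP3A4-promoter luciferase) settled 5hr, then were treated 24hr at 37C. A 3hr, 3uM-final Luciferin-IPA step preceded luminescence measurement with One-Glo.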

[20] = molecular target: Nuclear receptor subfamily 1 group I member 2 (Homo sapiens) (UniProt O75469); assay: Human pregnane X receptor (PXR) activation by small molecules, qHTS assay (AID 1346985); details: DPX-2 HepG2 CYP3A4-luciferase, 24 h; series mostly up to 38.3 µM; note: nearly all actives have a fitted effect of over 40% in size
Procedure, shortened: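 DPX-2 cells (HepG2 co-transfected with a PXR response element and a CYP3A4-promoter luciferase construct) were seeded at 2,000 per well, rested 5 hr at 37C, then exposed to DMSO-dissolved compounds for 24 hr. Activation was read as luciferase luminescence.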

Sequence of Thyrotropin-releasing hormone receptor (Homo sapiens) (P34981 whole entry, looked up): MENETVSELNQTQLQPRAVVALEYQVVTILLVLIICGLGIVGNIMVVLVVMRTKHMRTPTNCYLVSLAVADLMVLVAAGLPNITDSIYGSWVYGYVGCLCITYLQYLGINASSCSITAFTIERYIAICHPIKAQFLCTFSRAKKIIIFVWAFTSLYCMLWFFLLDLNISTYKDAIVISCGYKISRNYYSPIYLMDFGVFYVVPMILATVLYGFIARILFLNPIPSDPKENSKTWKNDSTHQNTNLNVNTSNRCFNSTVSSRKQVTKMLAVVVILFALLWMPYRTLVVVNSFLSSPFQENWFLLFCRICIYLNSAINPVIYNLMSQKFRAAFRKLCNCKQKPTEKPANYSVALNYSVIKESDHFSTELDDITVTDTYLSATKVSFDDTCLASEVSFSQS
Sequence of Nuclear receptor subfamily 1 group I member 2 (Rattus norvegicus) (Q9R1A7 whole entry, looked up): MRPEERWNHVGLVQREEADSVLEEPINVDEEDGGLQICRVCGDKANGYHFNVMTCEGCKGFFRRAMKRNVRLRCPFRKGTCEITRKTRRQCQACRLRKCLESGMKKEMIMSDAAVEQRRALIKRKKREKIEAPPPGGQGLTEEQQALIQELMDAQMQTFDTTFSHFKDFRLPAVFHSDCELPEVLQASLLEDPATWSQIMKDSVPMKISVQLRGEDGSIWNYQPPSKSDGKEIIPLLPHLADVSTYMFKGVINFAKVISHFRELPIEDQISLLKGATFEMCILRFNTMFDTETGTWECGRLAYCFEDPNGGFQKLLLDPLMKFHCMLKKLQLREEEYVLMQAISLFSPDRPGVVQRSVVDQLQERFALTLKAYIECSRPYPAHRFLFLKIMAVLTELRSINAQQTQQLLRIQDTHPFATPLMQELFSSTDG
Sequence of Nuclear receptor subfamily 1 group I member 2 (Homo sapiens) (O75469 whole entry, looked up): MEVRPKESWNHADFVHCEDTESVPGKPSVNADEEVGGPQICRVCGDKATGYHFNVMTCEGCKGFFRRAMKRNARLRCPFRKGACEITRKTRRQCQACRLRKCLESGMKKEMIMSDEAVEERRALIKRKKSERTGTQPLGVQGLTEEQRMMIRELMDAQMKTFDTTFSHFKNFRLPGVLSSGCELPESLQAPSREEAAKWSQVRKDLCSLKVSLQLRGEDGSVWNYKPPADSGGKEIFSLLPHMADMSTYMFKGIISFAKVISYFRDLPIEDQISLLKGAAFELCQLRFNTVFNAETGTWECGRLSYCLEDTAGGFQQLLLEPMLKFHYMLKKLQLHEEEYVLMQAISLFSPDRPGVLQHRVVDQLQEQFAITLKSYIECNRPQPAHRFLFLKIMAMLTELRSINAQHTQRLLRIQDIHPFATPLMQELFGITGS
Sequence of Progesterone receptor (Homo sapiens) (P06401 whole entry, looked up): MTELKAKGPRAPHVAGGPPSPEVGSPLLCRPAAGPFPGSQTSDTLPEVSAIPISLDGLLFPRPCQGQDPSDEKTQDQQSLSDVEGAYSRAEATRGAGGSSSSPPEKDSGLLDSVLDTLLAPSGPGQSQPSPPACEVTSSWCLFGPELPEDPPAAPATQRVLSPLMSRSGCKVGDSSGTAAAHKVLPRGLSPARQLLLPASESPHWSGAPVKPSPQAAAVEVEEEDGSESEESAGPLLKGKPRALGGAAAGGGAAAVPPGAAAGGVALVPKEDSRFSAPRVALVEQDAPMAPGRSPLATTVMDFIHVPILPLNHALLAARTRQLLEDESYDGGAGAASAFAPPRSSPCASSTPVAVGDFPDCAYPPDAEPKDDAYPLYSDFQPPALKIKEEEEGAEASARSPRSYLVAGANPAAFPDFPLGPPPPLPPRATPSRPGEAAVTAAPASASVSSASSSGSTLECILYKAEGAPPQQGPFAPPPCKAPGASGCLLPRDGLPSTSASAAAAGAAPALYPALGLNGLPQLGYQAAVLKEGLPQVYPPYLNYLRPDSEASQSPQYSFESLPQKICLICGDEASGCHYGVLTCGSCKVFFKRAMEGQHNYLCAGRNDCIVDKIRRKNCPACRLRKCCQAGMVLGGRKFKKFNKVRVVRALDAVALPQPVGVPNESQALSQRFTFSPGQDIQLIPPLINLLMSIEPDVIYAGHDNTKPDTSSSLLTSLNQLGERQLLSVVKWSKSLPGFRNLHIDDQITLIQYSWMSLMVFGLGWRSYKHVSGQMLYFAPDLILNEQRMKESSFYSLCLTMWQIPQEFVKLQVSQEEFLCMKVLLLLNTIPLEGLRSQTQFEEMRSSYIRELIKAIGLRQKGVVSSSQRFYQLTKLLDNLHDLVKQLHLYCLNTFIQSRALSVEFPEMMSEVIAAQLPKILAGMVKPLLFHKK
Sequence of Thyrotropin receptor (Homo sapiens) (P16473 whole entry, looked up): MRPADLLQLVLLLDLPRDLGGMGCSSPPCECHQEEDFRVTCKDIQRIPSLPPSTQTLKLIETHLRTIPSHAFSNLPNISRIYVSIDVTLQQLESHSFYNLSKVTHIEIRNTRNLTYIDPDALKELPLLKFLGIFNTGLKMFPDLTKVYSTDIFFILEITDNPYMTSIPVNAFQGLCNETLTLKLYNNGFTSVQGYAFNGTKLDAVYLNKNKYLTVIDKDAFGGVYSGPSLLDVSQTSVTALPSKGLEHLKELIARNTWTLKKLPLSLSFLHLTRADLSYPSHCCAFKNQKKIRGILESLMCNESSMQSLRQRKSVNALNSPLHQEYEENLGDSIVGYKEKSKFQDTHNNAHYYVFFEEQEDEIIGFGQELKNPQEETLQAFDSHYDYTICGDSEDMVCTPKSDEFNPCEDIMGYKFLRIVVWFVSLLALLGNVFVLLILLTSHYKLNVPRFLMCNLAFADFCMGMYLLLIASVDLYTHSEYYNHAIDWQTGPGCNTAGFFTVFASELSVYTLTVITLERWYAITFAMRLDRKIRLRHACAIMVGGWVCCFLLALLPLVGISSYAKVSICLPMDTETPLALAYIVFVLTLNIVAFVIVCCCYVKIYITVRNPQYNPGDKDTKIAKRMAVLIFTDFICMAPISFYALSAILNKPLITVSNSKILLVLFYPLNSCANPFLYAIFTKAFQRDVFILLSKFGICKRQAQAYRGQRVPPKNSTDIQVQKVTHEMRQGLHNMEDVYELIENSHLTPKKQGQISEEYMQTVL

Compound	outcome [1]	Potency [2]	Potency [3]	Potency [4]	Potency [5]	outcome [6]	outcome [7]	outcome [8]	outcome [9]	outcome [10]	Potency [11]	Potency [12]	Potency [13]	Potency [14]	Potency [15]	outcome [16]	max activation [17] [%]	Potency [18]	Potency [19]	Potency [20]
Cc1cccc(OCC(O)CNC(C)(C)C)c1C (centres undefined)	inactive	inactive	inactive	inactive	inactive	inactive	inactive	inactive	inactive	inactive	inactive	inactive	inactive	inactive	inactive					
CCCCCCOc1ccccc1C(N)=O	inactive	inactive	inactive	7.5 µM (active)		inactive	inactive	inactive			inactive	inactive		inactive		inactive	6.49			
Cc1[nH]cnc1-c1ccc(Cl)cc1	inactive	inactive	inactive			inactive	inactive	inactive	inactive	inactive	inactive	inactive	inactive	inactive				inactive		
OCCCCC(O)CO (centres undefined)	inactive	inactive	inactive	inactive		inactive		inactive	inactive	inactive	inactive	inactive	inactive	inactive	inactive	inactive				
Cc1cccc(C)c1OCC(C)N (centres undefined)	inactive	inactive	inactive	inactive	inactive	inactive	inactive	inactive	inactive	inactive	inactive	inactive	inactive		inactive		-1.45		inactive	inactive
COc1cc(N)ccc1C	inactive	inactive	inactive			inactive	inactive				inactive	inactive	inactive	inactive		inactive		inactive		
CCN1CCc2nc(N)oc2CC1	inactive	inactive	inactive	inactive	inactive	inactive	inactive		inactive	inactive	inactive	inactive	inactive	inactive	inactive	inactive	-5.4		inactive	inactive
CN1C(C)(C)CCCC1(C)C	inactive	inactive	inactive		inactive	inactive	inactive	inactive	inactive	inactive	inactive	inactive	inactive		inactive					
c1ccc2nccnc2c1	inactive	inactive	inactive	inactive		inactive	inactive	inactive	inactive	inactive	inactive	inactive	inactive		inactive					
CC(=O)Nc1ccc(S(=O)(=O)Nc2ccc([N+](=O)[O-])cc2)cc1	inactive	23.7 µM (active)	inactive	inactive	inactive	inactive	inactive	inactive	inactive	inactive		inactive		29.8 µM (active)	inactive		-3.2		inactive	inactive
O=C(O)CCSSCCC(=O)O	inactive	inactive	inactive	inactive	inactive	inactive		inactive	inactive	inactive		inactive	inactive	inactive	inactive					
CC(CO)c1ccccc1 (centres undefined)	inactive	inactive	inactive	inactive	inactive	inactive	inactive	inactive	inactive	inactive		inactive	inactive	inactive	inactive	inactive				
CC(COC(C)(C)C)OCCCO (centres undefined)	inactive	inactive		inactive		inactive			inactive	inactive		inactive		inactive	inactive			inactive		
COc1ccc2c(c1)C(=O)N(CCc1ccc(S(=O)(=O)NC(=O)NC3CCCCC3)cc1)C(=O)C2(C)C	inactive	inactive	5.96 µM (active)			inactive	inactive		inactive	inactive		inactive	inactive			inactive	-1.03			
Nc1ccc2cc(S(=O)(=O)O)cc(O)c2c1		48.3 µM (active)	inactive	inactive	inactive	inactive	inactive	inactive	inactive	inactive	54.2 µM (active)	inactive	54.2 µM (active)		6.08 µM (active)	inactive		inactive		
CC(C)NCC(O)COc1cccc2[nH]ccc12 (centres undefined)	inactive	inactive			inactive	inactive	inactive	inactive	inactive	inactive	inactive	inactive	inactive	inactive		inactive		inactive		
CCOC(=O)CC(=O)c1ccccc1	inactive	inactive	inactive		inactive	inactive	inactive		inactive	inactive	inactive	inactive	inactive	inactive	68.6 µM (active)	inactive				
OC[C@H](Cc1cccc(O)c1)[C@H](CO)Cc1cccc(O)c1		inactive	inactive	inactive	inactive	inactive	inactive	inactive	inactive	inactive		inactive	inactive	inactive	inactive			inactive		
O=C(OCC(COC(=O)c1cccnc1)(COC(=O)c1cccnc1)COC(=O)c1cccnc1)c1cccnc1		inactive	inactive	inactive	inactive	inactive	inactive	inactive	inactive	inactive	inactive	inactive	inactive	inactive	inactive	inactive		inactive		
